Measured values: PubChem BioAssay AID1159580 (chemical genetic matrix, 2015)
Hit rate of the full screen: of about 5,500 compounds, about 2,000 (36%) were called active. Another 18% or so got no clear call; they are omitted. Cut-off read from the data, not from the text of the source: active = normalized growth mostly below about 0.91 (no sharp cut-off); inconclusive = no clear call, values can overlap the other calls; inactive = mostly above about 0.92. The list shows a part of the results.

Assay: chemical genetic growth profiling, strain panel (AID 1159580);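 note: tested at 20 µM; growth read once vehicle control cultures reached saturation at 30 °C; 1 = growth at the plate median or of vehicle wells; lower values mean less growth of the strain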
Conditions: S. cerevisiae deletion strains, growth OD

Measured: normalized growth

O=C(O)CC[C@@H](NC(=O)c1ccccc1C(=O)O)C(=O)O
inactive: locus YAL013W, strain DEP1, active compounds read low 1.02 | locus YAL040C, strain CLN3, active compounds read low 0.995 | locus YCL061C, strain MRC1 (second series), active compounds read low 1.01 | locus YDR363W, strain ESC2, active compounds read low 1.01 | locus YER002W, strain NOP16, active compounds read low 1.03 | locus YGR229C, strain SMI1, active compounds read low 1.03 | locus YJR075W, strain HOC1, active compounds read low 1.01 | locus YMR307W, strain GAS1, active compounds read low 1 | locus YNL175C, strain NOP13, active compounds read low 1 | locus YNL197C, strain WHI3, active compounds read low 1.01 | locus YNL224C, strain SQS1, active compounds read low 1.01 | locus YNL322C, strain KRE1, active compounds read low 1 | locus YOR083W, strain WHI5 (second series), active compounds read low 1.02 | locus YPL241C, strain CIN2, active compounds read low 1.01
